# Measurements from PubChem BioAssay.
# Active and inactive are the calls of the source. Unless noted, no rule for the calls is given here.
# Key:
# [1] = resazurin metabolic signal in HepG2 cells – cell-based, resazurin fluorescence, 24 h, PK04 Diversity Set, profiling panel (AID 1172); conditions: HepG2 viability, higher = more signal; also: test concentration not given here
# [2] = budding yeast growth changes without added modifier – OD600, strain BY4716, 24 h, basal condition, primary screen (AID 1173); conditions: S. cerevisiae BY4716 growth, OD600, 24 h; higher = more signal, called active from +8 up or from −8 down
# [3] = viability profiling in MM1S myeloma cells – cell-based, resazurin fluorescence, basal, 24 h, PK04 Diversity Set, profiling panel (AID 1174); conditions: higher = more signal, called active from +8 up or from −8 down;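 also: MM1S multiple myeloma cell line; test concentration not given here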
# [4] = molecular target: Dihydroorotate dehydrogenase (quinone), mitochondrial (Plasmodium falciparum (isolate 3D7)) (UniProt Q08210); assay: inhibition of P. falciparum DHODH – biochemical, C-terminal His tag, absorbance 600 nm, primary screen (AID 1175); conditions: PfDHODH enzyme, DCIP absorbance 600 nm; higher = more signal, called active from +8 up or from −8 down;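 also: recombinant parasite enzyme with a five histidine tag at its C terminus; test concentration not given here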
# [5] = inhibition of PAO1 biofilm formation – strain PAO1, LB-PBS medium, absorbance 600 nm, primary screen (AID 1176); also: test concentration not given here; conditions: P. aeruginosa PAO1 growth/biofilm, A600, 12 h; higher = more signal
# [6] = growth modulation of vineyard yeast isolate – strain RM11-1a, OD600, basal, 24 h, primary screen (AID 1177);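 also: cultures grown under basal conditions with no added stressor; test concentration not given here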; conditions: S. cerevisiae RM11-1a growth, OD600, 24 h; higher = more signal, called active from +8 up or from −8 down
# [7] = growth of efflux-deficient E. coli DRC39 – strain DRC39, OD650, 24 h, E. coli filamentation inducers, primary screen (AID 1178);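 also: growth measured as culture turbidity by optical density at 650 nm; test concentration not given here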; conditions: E. coli DRC39 acrAB, higher = more signal, called active from +8 up or from −8 down
# [8] = growth of efflux-deficient E. coli DRC39 – strain DRC39, OD650, 48 h, E. coli filamentation inducers, primary screen (AID 1179);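 also: screen aims at cell division blockers that make cells filament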; conditions: E. coli DRC39 delta-acrAB growth, higher = more signal, called active from +8 up or from −8 down
# [9] = viability profiling in RPMI8226 myeloma cells – cell-based, resazurin fluorescence, basal, 24 h, PK04 Diversity Set, profiling panel (AID 1180); conditions: higher = more signal;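 also: RPMI8826 multiple myeloma cell line at 5000 cells per well; test concentration not given here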
# [10] = molecular target: E3 ubiquitin-protein ligase XIAP (Homo sapiens) (UniProt P98170); assay: small molecules binding XIAP protein – biophysical, small-molecule microarray, fluorescence 635 nm, primary screen (AID 1181); conditions: higher = more signal;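 also: score merges 667 nm emission and signal to noise over triplicate slides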
# E3 ubiquitin-protein ligase XIAP (Homo sapiens), sequence (P98170 whole entry, looked up): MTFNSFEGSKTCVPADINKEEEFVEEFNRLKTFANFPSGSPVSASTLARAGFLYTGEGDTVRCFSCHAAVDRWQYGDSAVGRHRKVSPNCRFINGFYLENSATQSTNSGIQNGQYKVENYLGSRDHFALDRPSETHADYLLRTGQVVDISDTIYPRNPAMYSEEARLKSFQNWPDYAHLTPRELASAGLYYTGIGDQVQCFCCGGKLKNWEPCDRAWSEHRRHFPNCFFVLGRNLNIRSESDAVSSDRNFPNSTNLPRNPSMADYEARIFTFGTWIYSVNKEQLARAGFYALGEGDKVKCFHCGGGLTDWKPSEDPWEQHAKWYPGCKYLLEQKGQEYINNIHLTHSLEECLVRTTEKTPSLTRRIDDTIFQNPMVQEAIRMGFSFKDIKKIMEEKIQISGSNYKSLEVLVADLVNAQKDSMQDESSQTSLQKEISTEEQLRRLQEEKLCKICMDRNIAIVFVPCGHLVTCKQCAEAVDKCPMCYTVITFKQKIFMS
# Dihydroorotate dehydrogenase (quinone), mitochondrial (Plasmodium falciparum (isolate 3D7)), sequence (Q08210 whole entry, looked up): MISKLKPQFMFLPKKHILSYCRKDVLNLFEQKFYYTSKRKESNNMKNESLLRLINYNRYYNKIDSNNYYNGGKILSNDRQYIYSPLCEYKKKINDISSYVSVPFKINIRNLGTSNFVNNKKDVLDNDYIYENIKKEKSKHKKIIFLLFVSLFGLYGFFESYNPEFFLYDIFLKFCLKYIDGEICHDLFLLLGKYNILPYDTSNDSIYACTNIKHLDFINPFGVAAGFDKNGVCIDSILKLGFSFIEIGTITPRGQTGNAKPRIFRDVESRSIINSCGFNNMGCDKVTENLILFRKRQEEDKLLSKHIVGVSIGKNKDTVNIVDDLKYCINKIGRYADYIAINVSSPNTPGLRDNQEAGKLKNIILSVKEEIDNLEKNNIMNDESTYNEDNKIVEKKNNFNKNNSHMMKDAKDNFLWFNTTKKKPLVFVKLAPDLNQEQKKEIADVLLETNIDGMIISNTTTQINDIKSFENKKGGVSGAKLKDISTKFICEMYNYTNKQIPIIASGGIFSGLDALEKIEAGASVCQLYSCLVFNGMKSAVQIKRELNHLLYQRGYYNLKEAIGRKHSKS
Structure (SMILES),z-score [1],z-score [2],z-score [3],composite z-score [4],z-score [5],z-score [6],z-score [7],z-score [8],z-score [9],composite z-score [10]
COC(=O)[C@@]1(Cc2ccc(F)cc2)[C@H]2c3cc(C(=O)N4CCCC4)n(Cc4ccc(S(C)(=O)=O)cc4)c3C[C@H]2CN1C(=O)c1ccccc1,-0.608,1.01 (inactive),-1.03 (inactive),-0.159 (inactive),1.09 (inactive),0.458 (inactive),-1.12 (inactive),-0.704 (inactive),-0.948,0.261
CC(C)C(O)C1C=CC2C(=O)N(c3ccccc3)C(=O)C2N1Nc1ccc([N+](=O)[O-])cc1 (stereo not given),-0.283,-0.539 (inactive),-0.413 (inactive),-0.0755 (inactive),0.312 (inactive),-0.0749 (inactive),-0.912 (inactive),-0.347 (inactive),-0.601,0.302
CC1CC/C=C\[C@H]2OC34C=CCN(Cc5ccccc5)C(=O)[C@H]3N(CCCO)C(=O)[C@@H]4C2C(=O)O1 (stereo not given in full),-0.385,-0.739 (inactive),0.0639 (inactive),-0.311 (inactive),-0.0963 (inactive),-0.52 (inactive),1.02 (inactive),0.568 (inactive),0.44,-0.176
COc1cc2c(cc1OC)CN(C(=O)[C@@H]1[C@H]3C(=O)O[C@H](c4ccccc4)[C@H](c4ccccc4)N3[C@H](c3ccc(O)cc3)[C@@]13C(=O)Nc1ccccc13)CC2,-0.313,-0.128 (inactive),0.118 (inactive),-0.228 (inactive),0.614 (inactive),0.028 (inactive),1.07 (inactive),-0.4 (inactive),0.109,-0.201
C=C[C@H](CO[Si](CC)(CC)CC)N(Cc1ccc(OC(C)=O)c(OC)c1)S(=O)(=O)c1ccc(Br)cc1,-0.423,-0.128 (inactive),-0.649 (inactive),-1.38 (inactive),-0.649 (inactive),0.292 (inactive),0.93 (inactive),1.67 (inactive),-3.37,0.0487
C=CCNC(=O)[C@H]1[C@@H]2C(=O)O[C@@H](c3ccccc3)[C@@H](c3ccccc3)N2[C@@H](c2ccccc2OCCO)[C@]12C(=O)Nc1ccc(C#CCC(C(=O)OC)C(=O)OC)cc12,0.57,2.25 (inactive),-7.81 (inactive),-0.95 (inactive),2.07 (inactive),3.57 (inactive),0.284 (inactive),-0.303 (inactive),-7.24,-0.159
CCC(CC)C(O)C1C=CC2C(=O)NC(=O)C2N1Nc1ccccn1 (stereo not given),-1.34,0.341 (inactive),-1.76 (inactive),-0.629 (inactive),0.503 (inactive),0.469 (inactive),-0.485 (inactive),0.333 (inactive),-1.11,0.162
CCCC#C[Si](O[C@H](CC)c1cn(Cc2cccc(Cl)c2)nn1)(C(C)C)C(C)C,0.345,-12.9 (active),0.0454 (inactive),-0.345 (inactive),-0.0057 (inactive),0.61 (inactive),1.11 (inactive),0.775 (inactive),0.33,-0.0855
COC(=O)[C@@]1(Cc2ccc(OC)cc2)[C@@H]2C(=CC(=O)[C@H]2CC(=O)C(=O)N2CCCC2)CN1C(=O)c1ccccc1,1.82,1.1 (inactive),-0.846 (inactive),1.7 (inactive),-0.374 (inactive),0.423 (inactive),-0.0187 (inactive),0.798 (inactive),-0.663,-0.0118
COc1ccc(CCNC(=O)[C@@]2(Sc3ccc(C)cc3)CC(=O)N(C(C)C)[C@@H]2c2ccc(CO)cc2I)cc1,0.104,-1.77 (inactive),-1.63 (inactive),0.0834 (inactive),0.196 (inactive),-0.894 (inactive),-0.246 (inactive),-0.126 (inactive),-2.47,0.0374
CCOC(=O)C1=CC[C@@H](c2ccccc2)N(S(=O)(=O)c2ccc(C)cc2)[C@H]1c1ccccc1C,1.81,0.786 (inactive),0.336 (inactive),-0.494 (inactive),-0.377 (inactive),-0.59 (inactive),-0.502 (inactive),0.3 (inactive),0.686,-0.0239
COC(=O)[C@@]1(Cc2ccccc2)N=C(c2ccc(OCCCO)cc2)O[C@H]1c1ccccc1,-0.882,-2.46 (inactive),-2.96 (inactive),1.14 (inactive),0.991 (inactive),1.47 (inactive),2.8 (inactive),0.608 (inactive),-2.43,0.244
[N-]=[N+]=Nc1ccccc1[C@H]1OC(c2ccc(OCCCO)cc2)=N[C@@]1(CCS(=O)(=O)c1ccccc1)C(=O)NCC(O)CO (stereo not given in full),-0.14,-0.484 (inactive),-0.0646 (inactive),1.01 (inactive),0.854 (inactive),-0.129 (inactive),-0.117 (inactive),-0.878 (inactive),-0.389,0.0727
